“And” between values parts separate entries of the source, which are not always exact repeats. Equal values may be shown once. In all, about 5,500 compounds went through this assay and about 2,000 (36%) were called active. Another 18% or so got no clear call; they are omitted. No stated cut-off is given here; in the data, active means normalized growth mostly below about 0.91 (no sharp cut-off); inconclusive means no clear call, values can overlap the other calls; inactive means mostly above about 0.92. Some of the results follow.
Test: chemical genetic growth profiling, strain panel (AID 1159580);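 further: tested at 20 µM; growth read once vehicle control cultures reached saturation at 30 °C; 1 = growth at the plate median or of vehicle wells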
Settings: S. cerevisiae deletion strains, growth OD

Measured: normalized growth

CN1CCN(CC(=O)N2c3ccccc3C(=O)Nc3cccnc32)CC1
inactive: locus YAL013W, strain DEP1, stronger effect = lower value 1.01 | locus YAL021C, strain ccr4, stronger effect = lower value 0.991 | locus YAL026C, strain drs2, stronger effect = lower value 1.03 | locus YAL030W, strain snc1, stronger effect = lower value 0.999 | locus YAL040C, strain CLN3, stronger effect = lower value 0.963 | locus YBL061C, strain skt5, stronger effect = lower value 1.01 | locus YBR009C, strain hhf1, stronger effect = lower value 0.999 | locus YBR021W, strain FUR4, stronger effect = lower value 1.02 | locus YBR023C, strain chs3, stronger effect = lower value 1.01 | locus YBR171W, strain sec66, stronger effect = lower value 1.02 | locus YBR229C, strain ROT2, stronger effect = lower value 1.01 | locus YBR231C, strain swc5, stronger effect = lower value 1.01 | locus YBR279W, strain paf1, stronger effect = lower value 1.01 | locus YCL011C, strain gbp2, stronger effect = lower value 1.02 | locus YCL016C, strain dcc1, stronger effect = lower value 1 | locus YCL029C, strain bik1, stronger effect = lower value 1.02 | locus YCL061C, strain MRC1 (second series), stronger effect = lower value 0.981 | locus YCL061C, strain MRC1, stronger effect = lower value 1.02 | locus YCL069W, strain vba3, stronger effect = lower value 1.03 | locus YCR088W, strain abp1, stronger effect = lower value 1.01 | locus YDL005C, strain med2, stronger effect = lower value 0.999 | locus YDL035C, strain GPR1, stronger effect = lower value 1.02 | locus YDL040C, strain nat1, stronger effect = lower value 0.992 | locus YDL074C, strain BRE1, stronger effect = lower value 1.05 | locus YDL101C, strain DUN1, stronger effect = lower value 1.02 | locus YDL134C, strain PPH21, stronger effect = lower value 0.991 | locus YDL185W, strain tfp1, stronger effect = lower value 1 | locus YDL192W, strain arf1, stronger effect = lower value 1.01 | locus YDR001C, strain nth1, stronger effect = lower value 1.01 | locus YDR069C, strain doa4, stronger effect = lower value 0.989 | locus YDR101C, strain arx1, stronger effect = lower value 1 | locus YDR137W, strain rgp1, stronger effect = lower value 1.02 | locus YDR150W, strain NUM1, stronger effect = lower value 1.01 and 1 | locus YDR159W, strain sac3, stronger effect = lower value 1.01 | locus YDR162C, strain NBP2, stronger effect = lower value 1.01 | locus YDR195W, strain ref2 0.999 | locus YDR297W, strain sur2, stronger effect = lower value 1.01 | locus YDR318W, strain mcm21, stronger effect = lower value 1.02 | locus YDR334W, strain swr1, stronger effect = lower value 1.04 | locus YDR335W, strain msn5, stronger effect = lower value 1.04 | locus YDR363W, strain ESC2, stronger effect = lower value 1.02 | locus YDR388W, stronger effect = lower value 1.02 | locus YDR392W, strain spt3, stronger effect = lower value 1.01 | locus YDR502C, strain sam2, stronger effect = lower value 1.02 | locus YEL003W, strain gim4, stronger effect = lower value 1.01 | locus YEL037C, strain rad23, stronger effect = lower value 1.01 | locus YEL061C, strain CIN8 (second series), stronger effect = lower value 1.03 | locus YEL061C, strain CIN8, stronger effect = lower value 1.01 | locus YER002W, strain NOP16, stronger effect = lower value 0.986 | locus YER015W, strain faa2, stronger effect = lower value 1.02 | locus YER016W, strain bim1, stronger effect = lower value 0.997 | locus YER110C, stronger effect = lower value 1.02 | locus YER111C, strain swi4, stronger effect = lower value 1.02 | locus YER155C, strain BEM2 (second series), stronger effect = lower value 1.08 | locus YER155C, strain BEM2, stronger effect = lower value 1.01 | locus YER167W, strain BCK2, stronger effect = lower value 1.02 | locus YFR010W, strain ubp6, stronger effect = lower value 1.02 | locus YGL078C, strain dbp3, stronger effect = lower value 1.01 | locus YGL086W, strain mad1, stronger effect = lower value 1.01 | locus YGL167C, strain pmr1, stronger effect = lower value 1.01 | locus YGL173C, strain kem1, stronger effect = lower value 1.06 | locus YGL227W, strain vid30, stronger effect = lower value 1.02 | locus YGL240W, strain doc1, stronger effect = lower value 1.02 | locus YGL248W, strain PDE1, stronger effect = lower value 1.01 | locus YGL253W, strain hxk2, stronger effect = lower value 1.01 | locus YGR078C, strain PAC10, stronger effect = lower value 1.02 | locus YGR135W, strain pre9, stronger effect = lower value 1.01 | locus YGR229C, strain SMI1, stronger effect = lower value 1.01 and 0.968 | locus YGR252W, strain gcn5, stronger effect = lower value 0.995 | locus YHR013C, strain ard1, stronger effect = lower value 1.03 | locus YHR027C, strain rpn1, stronger effect = lower value 1.01 | locus YHR030C, strain SLT2, stronger effect = lower value 1.01 and 0.978 | locus YHR079C, strain IRE1 (second series), stronger effect = lower value 1.02 | locus YHR079C, strain IRE1, stronger effect = lower value 0.986 | locus YHR094C, strain hxt1, stronger effect = lower value 1.02 | locus YHR129C, strain ARP1, stronger effect = lower value 0.995 | locus YHR142W, strain chs7, stronger effect = lower value 1.04 | locus YHR200W, strain rpn10, stronger effect = lower value 1.01 | locus YIL066C, strain RNR3, stronger effect = lower value 1.01 | locus YIL073C, strain SPO22, stronger effect = lower value 1.02 | locus YIL125W, strain kgd1, stronger effect = lower value 1.01 | locus YIR030C, strain dcg1, stronger effect = lower value 1.01 | locus YJL092W, strain hpr5, stronger effect = lower value 1.02 | locus YJL095W, strain BCK1 (second series), stronger effect = lower value 0.991 | locus YJL095W, strain BCK1, stronger effect = lower value 1.04 and 0.99 | locus YJL115W, strain asf1, stronger effect = lower value 1.01 | locus YJL129C, strain trk1, stronger effect = lower value 1.03 | locus YJL134W, strain LCB3, stronger effect = lower value 1.01 | locus YJL154C, strain vps35, stronger effect = lower value 1.01 | locus YJL164C, strain tpk1, stronger effect = lower value 1.01 | locus YJL166W, strain qcr8, stronger effect = lower value 1.03 | locus YJL168C, strain set2, stronger effect = lower value 1.02 | locus YJL187C, strain SWE1 (second series), stronger effect = lower value 1.01 | locus YJR043C, strain POL32, stronger effect = lower value 1.01 | locus YJR066W, strain TOR1, stronger effect = lower value 0.926
